The source of these data is patent US20060069055, “Delivery of polynucleotides” (published 2006).

This test concerns the target NF-kB p65/p50 heterodimer (Homo sapiens, UniProt Q04206;P19838 Q04206:1-551,P19838:1-433). Briefly: EMSA; competition against labelled probe 113/114. To be noted: protein: extract; tags: nuclear extract of LPS-stimulated THP-1 cells; dsDNA, one strand shown; PS at the 4 most 3' linkages of both strands. The source says: The EMSA assay was employed to characterize oligonucleotide decoys for the NF-κB transcription factor. […] Using the above modified oligonucleotides to compete for binding for the above-mentioned NF-κB family members, it was possible to compare the binding affinity of these oligonucleotides against the high affinity radiolabeled probe and each other. This assay has also enabled the design of a decoy which selectively binds particular members of the NF-κB family. By using increasing concentrations of various oligonucleotides, it was observed that, by deleting or changing targeted residues in the binding site, it was possible to specifically decrease the binding of the decoy molecule to p50/p50 homodimers, while retaining the affinity for p65/p50 and cRel/p50 heterodimers.
The NF-κB gel shift assays (EMSA) were performed as follows. A double-stranded oligonucleotide containing a consensus NF-κB binding site (5′ […].GGC 3′) (SEQ ID NO: 26) was end-labeled with γ³²P-ATP using T4 Polynucleotide Kinase (Promega). […] The dried gels were imaged and quantitated using a Typhoon 8600 Phosphorlmager (Amersham) and ImageQuant software. […]
(In EMSA bound probe runs differently from free probe, usually more slowly.)

Chain of NF-kB p65/p50 heterodimer (Q04206 whole entry, chain 1 of 2): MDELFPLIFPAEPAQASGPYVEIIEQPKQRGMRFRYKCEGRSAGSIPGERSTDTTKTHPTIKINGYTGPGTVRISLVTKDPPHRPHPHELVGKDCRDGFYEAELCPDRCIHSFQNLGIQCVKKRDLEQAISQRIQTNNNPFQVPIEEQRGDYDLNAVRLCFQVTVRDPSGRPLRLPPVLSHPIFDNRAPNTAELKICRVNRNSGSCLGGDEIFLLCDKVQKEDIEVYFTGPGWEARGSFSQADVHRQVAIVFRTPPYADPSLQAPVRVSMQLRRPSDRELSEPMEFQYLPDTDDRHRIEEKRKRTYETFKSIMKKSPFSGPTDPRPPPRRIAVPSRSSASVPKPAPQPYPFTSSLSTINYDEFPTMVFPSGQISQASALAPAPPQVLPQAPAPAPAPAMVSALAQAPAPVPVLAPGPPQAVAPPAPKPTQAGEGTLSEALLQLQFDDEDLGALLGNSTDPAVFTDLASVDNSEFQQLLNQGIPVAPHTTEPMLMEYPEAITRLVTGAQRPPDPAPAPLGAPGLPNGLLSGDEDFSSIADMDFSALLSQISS
Chain of NF-kB p65/p50 heterodimer (P19838 1-433, chain 2 of 2): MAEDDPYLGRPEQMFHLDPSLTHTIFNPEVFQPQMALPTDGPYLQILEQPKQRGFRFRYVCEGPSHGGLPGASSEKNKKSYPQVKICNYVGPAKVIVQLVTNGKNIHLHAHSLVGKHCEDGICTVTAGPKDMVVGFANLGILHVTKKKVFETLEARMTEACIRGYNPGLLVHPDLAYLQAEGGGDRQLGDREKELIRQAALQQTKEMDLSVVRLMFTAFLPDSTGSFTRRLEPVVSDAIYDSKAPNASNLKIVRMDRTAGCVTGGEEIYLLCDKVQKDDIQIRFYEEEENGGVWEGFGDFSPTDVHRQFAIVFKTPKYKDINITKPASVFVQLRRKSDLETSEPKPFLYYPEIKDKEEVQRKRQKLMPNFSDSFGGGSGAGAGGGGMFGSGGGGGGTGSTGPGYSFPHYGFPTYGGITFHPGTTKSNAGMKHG

For the sequence AGTTGAGGACTTTCCAGGC, the IC50 was found to be 85 fold molar excess.
